Experiment [1] can be described thus: rapamycin-like changes in RPL19A-GFP expression – cell-based, S. cerevisiae, multiplex flow cytometry, primary screen (AID 1862; in the data active = percent of DMSO control GFP below about 86%;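 also: lower values mimic rapamycin by blocking the RPL19A rise seen in DMSO cells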). The following applies: S. cerevisiae RPL19A-GFP strain, flow cytometry fluorescence, 3 h; at 10 µM; stronger effect = lower value.
A short description of experiment [2]: TOR pathway GLN3 branch reporter MEP2-GFP changes – S. cerevisiae, multiplex flow cytometry, primary screen (AID 1867;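 active = GFP response, as percent of the DMSO control, above the screen-wide mean plus 3 SD, about 139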;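 also: median GFP channel fluorescence of barcode-gated MEP2-GFP cells measured by flow cytometry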). Particulars: S. cerevisiae MEP2-GFP strain, 3 h, at 10 µM, stronger effect = higher value, 100% means same as DMSO wells.
A short description of experiment [3]: TOR pathway RTG branch CIT2 reporter changes – S. cerevisiae, GFP fusion, multiplex flow cytometry, primary screen (AID 1870).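 Also: barcoded CIT2-GFP strain pooled with four other GFP strains with rapamycin as positive control; median GFP fluorescence per well over plate mean of DMSO wells so 100% = DMSO.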 The following applies: S. cerevisiae CIT2-GFP expression, 3 h, at 10 µM, stronger effect = higher value.
Experiment [4] can be described thus: TOR pathway LAP4-GFP level changes – S. cerevisiae, multiplex flow cytometry, primary screen (AID 1873;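 active = GFP signal, as percent of the solvent control, above the screen mean plus 3 SD, about 149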). The following applies: S. cerevisiae LAP4-GFP expression, 3 h, at 10 µM, stronger effect = higher value.
A short description of experiment [5]: yeast AGP1-GFP level changes, GLN3 branch – cell-based, multiplex flow cytometry, S. cerevisiae, primary screen (AID 1887;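 active = GFP signal above the screen-wide mean plus 3 SD, that is over about 124.5% of the solvent control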;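 also: AGP1-GFP fusion strain of S. cerevisiae within a five-strain barcoded multiplex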). Particulars: 3 h, at 10 µM, stronger effect = higher value.
The nature of experiment [6]: reduced mouse 2C T cell binding to pMHC/ICAM-1 vesicles – MLPCN validation set, flow cytometry, LFA-1/ICAM-1 modulator project, pilot screen (AID 2523;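 active = response below a set limit, under 55% cells CD8-positive and vesicle-bound, and CD8 cells' 90th-percentile brightness under 279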;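 as to vesicle binding response: mean PE anti-B7-1 fluorescence of CD8+ cells relative to row control; 100% = QL9-loaded vesicles with DMSO vehicle in the same plate row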). The following applies: 2C mouse CD8+ T cells, at 7 µM, stronger effect = lower value; double positive events: measured here: CD8+/vesicle+ event percentage.
The target of experiment [7] is Integrin beta-1 (Homo sapiens) + Integrin alpha-4 (Homo sapiens) (UniProt P13612+P05556). As to the kind of experiment: alpha4beta1 integrin LIBS antibody binding reduction – U937 cells, HUTS-21 mAb, flow cytometry, validation set, VLA-4 allosteric modulator project, pilot screen (AID 2674;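 active = inhibition above 50%, about 3 SD of the validation set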;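 also: antibody binding induced by the VLA-4 ligand LDV present at three times its Kd; 0% = LDV ligand with antibody and no compound and 100% = antibody without LDV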). The following applies: HUTS-21 LIBS mAb binding, at 6.7 µM, stronger effect = higher value, binding induced by LDV ligand.
Sequence of Integrin beta-1 (Homo sapiens) + Integrin alpha-4 (Homo sapiens) (P05556 whole entry, looked up): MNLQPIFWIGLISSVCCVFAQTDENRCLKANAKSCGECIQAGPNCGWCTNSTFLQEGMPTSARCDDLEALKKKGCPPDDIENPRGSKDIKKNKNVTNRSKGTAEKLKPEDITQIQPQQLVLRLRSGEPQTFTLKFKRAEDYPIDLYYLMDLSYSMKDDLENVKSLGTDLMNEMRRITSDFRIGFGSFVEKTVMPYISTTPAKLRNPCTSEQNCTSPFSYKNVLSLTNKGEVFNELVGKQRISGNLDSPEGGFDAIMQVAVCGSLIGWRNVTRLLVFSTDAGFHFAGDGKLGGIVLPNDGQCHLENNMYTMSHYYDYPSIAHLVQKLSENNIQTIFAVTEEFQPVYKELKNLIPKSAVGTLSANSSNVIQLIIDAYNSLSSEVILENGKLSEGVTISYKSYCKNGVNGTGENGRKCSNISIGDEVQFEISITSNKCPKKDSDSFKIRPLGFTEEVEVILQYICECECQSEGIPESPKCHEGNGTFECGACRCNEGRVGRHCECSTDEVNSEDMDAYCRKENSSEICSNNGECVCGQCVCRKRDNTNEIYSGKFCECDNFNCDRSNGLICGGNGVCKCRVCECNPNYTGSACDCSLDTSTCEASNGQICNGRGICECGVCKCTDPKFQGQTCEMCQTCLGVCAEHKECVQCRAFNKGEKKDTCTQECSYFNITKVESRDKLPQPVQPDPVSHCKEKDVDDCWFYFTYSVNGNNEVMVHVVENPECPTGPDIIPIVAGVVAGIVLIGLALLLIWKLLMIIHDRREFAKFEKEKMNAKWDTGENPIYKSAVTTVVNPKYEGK
Sequence of Integrin beta-1 (Homo sapiens) + Integrin alpha-4 (Homo sapiens) (P13612 whole entry, looked up): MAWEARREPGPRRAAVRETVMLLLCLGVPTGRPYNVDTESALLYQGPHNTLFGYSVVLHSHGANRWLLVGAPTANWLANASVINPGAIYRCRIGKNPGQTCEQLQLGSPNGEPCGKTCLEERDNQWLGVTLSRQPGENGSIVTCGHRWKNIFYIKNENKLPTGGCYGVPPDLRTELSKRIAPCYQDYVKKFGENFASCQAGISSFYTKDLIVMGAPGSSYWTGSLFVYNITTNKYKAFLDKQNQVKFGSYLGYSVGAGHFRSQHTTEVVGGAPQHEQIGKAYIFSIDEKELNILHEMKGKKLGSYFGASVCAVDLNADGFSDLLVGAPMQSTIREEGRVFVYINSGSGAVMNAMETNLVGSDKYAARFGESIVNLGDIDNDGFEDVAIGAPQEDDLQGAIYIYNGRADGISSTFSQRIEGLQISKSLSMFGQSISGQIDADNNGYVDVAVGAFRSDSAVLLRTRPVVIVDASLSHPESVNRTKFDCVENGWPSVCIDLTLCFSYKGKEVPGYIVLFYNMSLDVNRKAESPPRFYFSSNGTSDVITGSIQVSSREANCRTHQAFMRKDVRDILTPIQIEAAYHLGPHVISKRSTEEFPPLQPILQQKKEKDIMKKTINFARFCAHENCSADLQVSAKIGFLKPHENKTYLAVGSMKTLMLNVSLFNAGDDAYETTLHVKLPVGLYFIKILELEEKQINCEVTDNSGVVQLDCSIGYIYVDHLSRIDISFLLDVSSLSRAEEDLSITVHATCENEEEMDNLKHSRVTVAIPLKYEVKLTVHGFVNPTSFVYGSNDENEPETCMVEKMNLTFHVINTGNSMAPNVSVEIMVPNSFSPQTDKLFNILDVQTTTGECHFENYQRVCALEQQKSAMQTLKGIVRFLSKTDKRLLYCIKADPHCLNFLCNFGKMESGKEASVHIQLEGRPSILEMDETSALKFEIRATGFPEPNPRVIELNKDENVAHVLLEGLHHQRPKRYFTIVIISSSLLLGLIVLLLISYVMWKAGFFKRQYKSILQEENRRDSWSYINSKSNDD

A short description of experiment [8]: calorie-restriction mimetic ROS inhibitors, yeast – validation compound set, pilot screen (AID 2706;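 active = superoxide response below 65% of plate, a cut near 3 SD across the whole screen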;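 also: yeast exposed to compound for one week at 30 degrees C before staining; 100% = mean of all compound wells on the same plate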). The following applies: S. cerevisiae aging, superoxide DHE fluorescence; at 10 µM; stronger effect = lower value.
Experiment [9] deals with Beta-adrenergic receptor kinase 1 (Homo sapiens) (UniProt P25098). As to the kind of experiment: GRK2 binders displacing RNA aptamer, biochemical, validation, human GRK2, bead flow cytometry (AID 488806;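 active = aptamer binding inhibition above 30%, about 3 SD of noise from non-fluorescent compounds; inactive = inhibition at or below 30%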). The following applies: bead-bound GRK2, FAM-aptamer displacement, at 10 µM, stronger effect = higher value.
Sequence of Beta-adrenergic receptor kinase 1 (Homo sapiens) (P25098 whole entry, looked up): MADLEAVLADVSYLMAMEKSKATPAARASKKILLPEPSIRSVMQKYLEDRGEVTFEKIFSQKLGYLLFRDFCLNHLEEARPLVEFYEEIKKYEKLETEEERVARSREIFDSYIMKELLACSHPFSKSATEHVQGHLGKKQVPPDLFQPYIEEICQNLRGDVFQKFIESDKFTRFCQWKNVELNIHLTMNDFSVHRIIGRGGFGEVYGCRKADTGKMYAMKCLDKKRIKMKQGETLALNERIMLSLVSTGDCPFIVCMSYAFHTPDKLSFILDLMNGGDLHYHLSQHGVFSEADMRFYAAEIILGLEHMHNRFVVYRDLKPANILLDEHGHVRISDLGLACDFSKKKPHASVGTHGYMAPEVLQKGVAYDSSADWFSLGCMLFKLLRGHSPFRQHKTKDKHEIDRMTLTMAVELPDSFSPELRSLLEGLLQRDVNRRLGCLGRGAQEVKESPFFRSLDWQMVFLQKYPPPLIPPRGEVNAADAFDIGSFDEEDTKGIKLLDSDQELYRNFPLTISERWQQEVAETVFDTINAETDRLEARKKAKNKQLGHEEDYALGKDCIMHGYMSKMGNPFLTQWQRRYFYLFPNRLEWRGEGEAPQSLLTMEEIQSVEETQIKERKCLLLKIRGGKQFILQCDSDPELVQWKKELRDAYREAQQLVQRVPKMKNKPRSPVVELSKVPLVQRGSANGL
Experiment [10] concerns the target Beta-2 adrenergic receptor (Homo sapiens) (UniProt P07550). Kind of experiment: agonist-induced loss of surface beta2AR – cell-based, FAP fluorogen, flow cytometry, validation set, pilot screen (AID 504459;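 active = percent response above 42, roughly 3 SD of non-fluorescent test compounds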;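 also: agonist-driven loss of surface beta2AR via internalization measured by FAP dye flow cytometry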). Particulars: Am2.2-beta2AR cells, at 10 µM, stronger effect = higher value.
Experiment [11] has as its target AP-2 complex subunit beta (Homo sapiens) (UniProt P63010). As to the kind of experiment: beta-arrestin/AP2 interaction blockers – biochemical, validation set, GST-AP2 beads, flow cytometry, pilot screen (AID 504541;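 active = inhibition above 54%, about 3 SD of non-fluorescent compounds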;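 also: AP2 carries R879A mutation and is captured from E. coli lysate; bead-bound FITC arrestin peptide fluorescence measuring arrestin peptide binding to AP2; 0% = DMSO wells and 100% = excess unlabeled arrestin peptide control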). Particulars: FITC arrestin peptide, at 10 µM, stronger effect = higher value, AP2 beta2 appendage fragment, R879A mutant.
Experiment [12] can be described thus: cytosolic pH regulators acting via V-ATPase – S. cerevisiae, pHLuorin, HTS validation (AID 504600; in the data active = response above about 15%;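 also: plate controls were DMSO for no effect and reference compound for full effect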). The following applies: V-ATPase proton transport, at 10 µM, stronger effect = higher value.
Experiment [13] has as its system anti-desmoglein-3 scFv antibody binding to human DSG3. As to the kind of experiment: blockers of pathogenic pemphigus antibody–desmoglein-3 binding – biochemical, validation compound set, bead-based, flow cytometry, pilot screen (AID 588368;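 active = binding below the plate cutoff, the plate median minus 3 SD, with a reading above zero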;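 also: signal is the median channel fluorescence of bead-bound GFP antibody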). The following applies: Protein G beads, DSG3-Fc, scFv-GFP binding, at 10 µM, stronger effect = lower value.
The nature of experiment [14]: Nile Red efflux blockade in pump-expressing yeast – validation compound set, multiplex, phenotypic, pilot screen (AID 588506;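 active = efflux inhibition above 0.42, the validation set average plus 4 SD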;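 also: Nile Red retained in cells so higher fluorescence means more efflux inhibition; 0 = negative control wells and 1 = enniatin B 25 µM full block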). Particulars: S. cerevisiae pump-expressing triplex, Nile Red efflux flow cytometry; at 10 µM; stronger effect = higher value; the pumps come from Candida albicans.
For experiment [15], the target named is ATP-binding cassette sub-family B member 6 (Homo sapiens) (UniProt Q9NP58). As to the kind of experiment: blockers of ABCB6-driven porphyrin uptake – K562-ABCB6 cells, flow cytometry, validation set, pilot screen (AID 588550;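 active = inhibition above the screen-wide mean plus 3 SD, about 51%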;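 also: 0% = DMSO wells and 100% = benzethonium chloride 70 µM positive control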). Particulars: K562-ABCB6 porphyrin accumulation, 1 h, at 10 µM, stronger effect = higher value.
Sequence of ATP-binding cassette sub-family B member 6 (Homo sapiens) (Q9NP58 whole entry, looked up): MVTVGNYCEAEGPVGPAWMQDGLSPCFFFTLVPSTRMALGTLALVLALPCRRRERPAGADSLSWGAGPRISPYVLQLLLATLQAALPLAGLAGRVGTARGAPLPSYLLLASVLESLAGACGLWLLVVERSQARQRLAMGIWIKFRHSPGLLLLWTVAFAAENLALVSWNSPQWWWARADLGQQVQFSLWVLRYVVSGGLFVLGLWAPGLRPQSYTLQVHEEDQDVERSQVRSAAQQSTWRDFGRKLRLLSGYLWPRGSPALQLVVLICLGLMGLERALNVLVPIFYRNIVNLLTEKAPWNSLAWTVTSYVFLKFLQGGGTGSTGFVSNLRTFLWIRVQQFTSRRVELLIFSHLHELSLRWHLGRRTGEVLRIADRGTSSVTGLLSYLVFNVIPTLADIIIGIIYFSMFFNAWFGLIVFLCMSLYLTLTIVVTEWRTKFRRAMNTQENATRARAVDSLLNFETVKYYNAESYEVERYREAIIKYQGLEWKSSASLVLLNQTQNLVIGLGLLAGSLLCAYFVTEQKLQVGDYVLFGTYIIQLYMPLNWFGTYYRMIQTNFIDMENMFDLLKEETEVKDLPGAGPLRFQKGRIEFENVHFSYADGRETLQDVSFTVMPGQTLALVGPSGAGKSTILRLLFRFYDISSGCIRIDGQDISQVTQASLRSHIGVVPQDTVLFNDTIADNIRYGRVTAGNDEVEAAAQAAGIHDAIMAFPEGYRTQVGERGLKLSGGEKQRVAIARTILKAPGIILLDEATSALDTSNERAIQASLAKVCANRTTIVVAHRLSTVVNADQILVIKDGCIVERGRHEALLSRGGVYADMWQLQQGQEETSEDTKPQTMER
Experiment [16] can be described thus: AML differentiation inducers, ER-HoxA9 marrow cells – cell-based, GFP/MAC1 double positive, flow cytometry, validation set, primary screen (AID 588685;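 active = differentiation response of at least 50%, scaled between solvent and reference control, from cells with both markers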;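 also: compound exposure lasts four days before antibody staining and flow analysis; 0% = DMSO wells and 100% = 5 µM fulvestrant positive control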). Particulars: stronger effect = higher value, normalized: vehicle 0, fulvestrant 100.

Each structure is given as a SMILES string. Inconclusive results are not listed. Calls of active or inactive are those of the source.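 The calls were made as follows, unless noted: active = percent response above a set limit, the screen-wide mean plus 3 SD (cut at about 130% in these data); inactive = the rest.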

Sequence of Beta-2 adrenergic receptor (Homo sapiens) (P07550 whole entry, looked up): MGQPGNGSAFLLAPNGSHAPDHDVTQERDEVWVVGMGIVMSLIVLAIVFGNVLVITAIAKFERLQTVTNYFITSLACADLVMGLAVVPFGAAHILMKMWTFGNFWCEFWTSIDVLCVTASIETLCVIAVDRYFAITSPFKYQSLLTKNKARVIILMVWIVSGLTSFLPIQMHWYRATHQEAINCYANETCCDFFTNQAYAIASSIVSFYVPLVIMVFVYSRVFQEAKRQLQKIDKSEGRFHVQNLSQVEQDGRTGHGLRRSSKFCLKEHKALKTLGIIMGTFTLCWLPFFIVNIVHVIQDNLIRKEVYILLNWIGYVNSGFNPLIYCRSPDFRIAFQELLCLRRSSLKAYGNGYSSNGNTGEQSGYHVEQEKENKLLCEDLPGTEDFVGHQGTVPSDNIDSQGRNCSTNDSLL
Sequence of AP-2 complex subunit beta (Homo sapiens) (P63010 whole entry, looked up, the tested form may be a part, one chain of several): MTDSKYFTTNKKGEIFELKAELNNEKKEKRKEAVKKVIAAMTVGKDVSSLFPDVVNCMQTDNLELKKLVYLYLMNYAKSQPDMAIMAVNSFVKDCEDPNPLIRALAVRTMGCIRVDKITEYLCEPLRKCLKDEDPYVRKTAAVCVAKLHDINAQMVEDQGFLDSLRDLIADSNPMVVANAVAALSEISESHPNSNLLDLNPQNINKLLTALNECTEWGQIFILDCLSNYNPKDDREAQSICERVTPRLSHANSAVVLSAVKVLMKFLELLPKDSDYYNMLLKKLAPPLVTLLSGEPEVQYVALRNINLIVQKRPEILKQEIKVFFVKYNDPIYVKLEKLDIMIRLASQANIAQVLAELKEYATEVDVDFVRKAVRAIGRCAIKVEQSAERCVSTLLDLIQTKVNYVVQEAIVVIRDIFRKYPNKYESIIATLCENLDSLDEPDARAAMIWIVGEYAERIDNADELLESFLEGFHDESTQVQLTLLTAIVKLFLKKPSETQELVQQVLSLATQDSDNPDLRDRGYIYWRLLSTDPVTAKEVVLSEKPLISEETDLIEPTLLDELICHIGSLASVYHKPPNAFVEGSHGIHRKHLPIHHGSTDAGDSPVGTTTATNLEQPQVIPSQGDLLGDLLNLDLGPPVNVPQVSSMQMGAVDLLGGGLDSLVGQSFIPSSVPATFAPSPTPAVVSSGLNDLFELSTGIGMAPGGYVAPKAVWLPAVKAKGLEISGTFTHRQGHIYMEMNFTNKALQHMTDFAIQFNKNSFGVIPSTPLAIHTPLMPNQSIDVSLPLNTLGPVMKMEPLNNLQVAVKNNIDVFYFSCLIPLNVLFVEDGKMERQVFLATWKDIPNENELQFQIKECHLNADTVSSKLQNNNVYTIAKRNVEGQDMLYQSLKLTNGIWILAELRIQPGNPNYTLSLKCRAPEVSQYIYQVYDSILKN

As for `Cc1ccc(S(=O)(=O)NC(C(=O)Oc2ccc3c(C(F)(F)F)cc(=O)oc3c2)c2ccccc2)cc1` (stereo not given), the percent of DMSO control GFP in experiment [1] was 98.1% (inactive). Also, the figures for the GFP response vs DMSO in experiment [2] and in [4] were 102% (inactive) and 115% (inactive), respectively. Also, the percent response of DMSO control in experiment [3] is 100% (inactive). Besides, in experiment [5], the GFP response, % of DMSO is 107% (inactive). Also, the double positive events in experiment [6] amounted to 62.2%. The vesicle binding response in experiment [6] is 183% (inactive). Moreover, the values for the inhibition in [7], in [11] and in [15] were -6.23% (inactive), 59.2% (active) and -3% (inactive), respectively. Also, in experiment [8], the superoxide response (% of plate) was 106% (inactive). In experiment [9], the aptamer binding inhibition is -1% (inactive). For the same compound, the response in experiment [10] is 5.6% (inactive); in experiment [12], -16.5% (inactive). The binding (% of control) in [13] is 92.6% (inactive). Further, the efflux inhibition (fraction of control) in [14] is 0.12 (inactive). For the same compound, the differentiation response in experiment [16] was 0.92% (inactive).

On to `Cc1ccsc1/C=C/C1=NCCCN1C`, for which the percent of DMSO control GFP in experiment [1] was 106% (inactive). Also, the GFP response vs DMSO was 104% (inactive) in experiment [2] and 103% (inactive) in experiment [4]. In experiment [3], the percent response of DMSO control was 112% (inactive). The GFP response, % of DMSO in experiment [5] is 118% (inactive). The double positive events in [6] turned out to be 67.3%. Also, the vesicle binding response in experiment [6] was 168% (inactive). The inhibition in experiment [7] was -34.6% (inactive); in [11] it was -5.94% (inactive); in experiment [15], 1% (inactive). Also, in experiment [8], the superoxide response (% of plate) is 104% (inactive). Further, the aptamer binding inhibition in experiment [9] was 1% (inactive). In addition, the figures for the response in [10] and in experiment [12] were 3.43% (inactive) and 1.52% (inactive), respectively. For the same compound, in experiment [13], the binding (% of control) is 104% (inactive). Further, in experiment [14], the efflux inhibition (fraction of control) is -0.135 (inactive). Also, in experiment [16], the differentiation response was -3.11% (inactive).

Take `COc1ccc(CCn2c(C)nc3c(c(=O)c4ccccc4n3C)c2=O)cc1`: the percent of DMSO control GFP in [1] is 98.6% (inactive). In addition, the values for the GFP response vs DMSO in experiment [2] and in experiment [4] were 102% (inactive) and 104% (inactive), respectively. Further, in experiment [3], the percent response of DMSO control is 103% (inactive). Further, the GFP response, % of DMSO in experiment [5] is 116% (inactive). Further, the double positive events in experiment [6] was 61.1%. The vesicle binding response in [6] was 155% (inactive). For the same compound, the inhibition in experiment [7] was -8.78% (inactive); in experiment [11], 7.96% (inactive); in experiment [15], 5% (inactive). Besides, the superoxide response (% of plate) in experiment [8] is 96.8% (inactive). Besides, the aptamer binding inhibition in experiment [9] was 5% (inactive). In addition, the response is -29.5% (inactive) in experiment [10] and 7.85% (inactive) in [12]. Besides, the binding (% of control) in experiment [13] was 101% (inactive). The efflux inhibition (fraction of control) in experiment [14] was 0.21 (inactive). Moreover, in experiment [16], the differentiation response was 16.7% (inactive).

Turning to `OC(CCCN1CCC(O)(c2ccc(Cl)cc2)CC1)c1ccc(F)cc1` (stereo not given), the percent of DMSO control GFP in experiment [1] is 99.6% (inactive). Further, the GFP response vs DMSO is 103% (inactive) in experiment [2] and 101% (inactive) in experiment [4]. Also, in experiment [3], the percent response of DMSO control is 108% (inactive). In experiment [5], the GFP response, % of DMSO was 106% (inactive). This compound also yielded a double positive events in experiment [6] of 49.2%. In addition, in experiment [6], the vesicle binding response is 168% (inactive). For the same compound, the inhibition is -14.5% (inactive) in experiment [7], -4.86% (inactive) in [11] and -1% (inactive) in [15]. Further, the superoxide response (% of plate) in experiment [8] is 96% (inactive). Further, the aptamer binding inhibition in experiment [9] was -3% (inactive). The results for the response in experiment [10] and in [12] were 5.29% (inactive) and -0.08% (inactive), respectively. Besides, the binding (% of control) in [13] was 104% (inactive). Besides, in experiment [14], the efflux inhibition (fraction of control) is -0.005 (inactive). Besides, the differentiation response in experiment [16] was 10.1% (inactive).

Consider `CCOc1ccc2oc(-c3ccccc3)c(C(=O)O)c2c1`, for which, in experiment [1], the percent of DMSO control GFP was 97.8% (inactive). The GFP response vs DMSO was 108% (inactive) in experiment [2] and 110% (inactive) in experiment [4]. The percent response of DMSO control in experiment [3] was 100% (inactive). Besides, the GFP response, % of DMSO in [5] is 105% (inactive). The compound also gave a double positive events in [6] of 65.1%. In addition, the vesicle binding response in [6] was 204% (inactive). Besides, the inhibition is 5.69% (inactive) in [7], 7.05% (inactive) in experiment [11] and 9% (inactive) in experiment [15]. Also, in experiment [8], the superoxide response (% of plate) is 102% (inactive). Besides, the aptamer binding inhibition in experiment [9] was 6% (inactive). Besides, the results for the response in [10] and in [12] were -17.2% (inactive) and 1.4% (inactive), respectively. Besides, in [13], the binding (% of control) was 101% (inactive). In addition, the efflux inhibition (fraction of control) in experiment [14] is -0.04 (inactive). Besides, the differentiation response in [16] was 1.91% (inactive).

The values above are taken from PubChem BioAssay.
